Read-out in assay [1]: Monocyte Chemoattractant Protein-1 (MCP1), CCL2 (gene 6347)
In words: BSK_SAg_MCP1: BioMAP Diversity Plus: SAg Assay for Monocyte Chemoattractant Protein-1 (MCP1) Biomarker Activity (AID 2283090). The following applies: primary human HUVEC with PBMC; actives raise or lower the signal. Summed up:
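MCP-1 levels in the endothelial–PBMC SAg co-culture were quantified by ELISA at 24 h post-dosing; both increases and decreases versus DMSO scored. Cytotoxicity monitored by SRB total protein in parallel cultures.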

Read-out in assay [2]: E-selectin (Homo sapiens) (UniProt P16581)
As to the kind of experiment: BSK_SAg_Eselectin: BioMAP Diversity Plus: SAg Assay for Eselectin Biomarker Activity (AID 2283091). The settings on record: primary human HUVEC with PBMC; actives raise or lower the signal. In short, it runs like this:
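Endpoint values derive from bidirectional fitting relative to DMSO, using ELISA-measured E-selectin in a human vascular co-culture (umbilical vein endothelium plus PBMC) sampled 24 h after dosing.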

Read-out in assay [3]: Monokine induced gamma interferon (MIG), CXCL9 (gene 4283)
As to the kind of experiment: BSK_SAg_MIG: BioMAP Diversity Plus: SAg Assay for Monokine induced gamma interferon (MIG) Biomarker Activity (AID 2283092). The settings on record: primary human HUVEC with PBMC; actives raise or lower the signal. Summed up: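 ELISA readout of MIG/CXCL9; primary human umbilical vein endothelial cells co-cultured with peripheral blood mononuclear cells; 24 h post-dose; gain/loss fit vs DMSO baseline.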

Assay [4] in a line: BSK_SAg_PBMCCytotoxicity: PBMC Cytotoxicity Assessment in the BioMAP Diversity Plus: SAg Assay (AID 2283093).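 For AC50: PBMC superantigen activated with SEB plus TSST-1 one hour after compound addition.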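 Note: PBMC viability measured as Alamar Blue reduction fluorescence at 546/580 nm; fitted both ways against DMSO so a hit may be loss or gain of signal.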 The settings on record: primary human HUVEC with PBMC. In short, it runs like this: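 Compound added to 75,000 PBMC/well for 1 h; SEB and TSST-1 then added at 20 ng/mL final each; 90 h incubation; Alamar Blue 6 h; read 546/580 nm ex/em. Activity fitted bidirectionally relative to DMSO baseline.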

Read-out in assay [5]: Interleukin-8 (IL8), CXCL8 (gene 3576)
As to the kind of experiment: BSK_SAg_IL8: BioMAP Diversity Plus: SAg Assay for Interleukin-8 (IL8) Biomarker Activity (AID 2283094). The settings on record: primary human HUVEC with PBMC; actives raise or lower the signal. Summed up: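 Human umbilical vein endothelial cells co-cultured with peripheral blood mononuclear cells; IL-8 measured by ELISA 24 h after chemical dosing. Bidirectional concentration-response fitting used DMSO as negative control and activity baseline.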

Assay [6] in a line: BSK_SAg_Proliferation: Cell Proliferation Assessment in the BioMAP Diversity Plus: SAg Assay (AID 2283095).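 Note: relative cell number as total protein by SRB absorbance in sub-confluent culture.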 The following applies: primary human HUVEC with PBMC. In short, it runs like this:
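Human umbilical vein endothelial cells co-cultured with peripheral blood mononuclear cells; total protein measured by sulforhodamine B staining (0.1% SRB after 10% TCA fixation), absorbance at 560 nm, at 96 h. Bidirectional fit against DMSO baseline.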

Assay [7] in a line: BSK_SAg_SRB: Viability Assessment in the BioMAP Diversity Plus: SAg Assay (AID 2283096).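 Note: cells read one day after compound addition; hits may be either gain or loss of signal compared with DMSO.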 The settings on record: primary human HUVEC with PBMC. Summed up:
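Total protein by sulforhodamine B staining, 24 h after dosing, in HUVEC–PBMC co-culture; DMSO-referenced bidirectional fitting.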

Assay [8] concerns the target human CYP1A1, CYP1A1 (gene 1543) (UniProt P04798). As to the kind of experiment: NVS_ADME_hCYP1A1: NovaScreen (NVS) CYP450-related Enzyme Activity (ADME) Assay for human CYP1A1 (AID 2283100; active = hit-call score of the fitted dose curve at least 0.9, where 1 is the maximum). Summed up:
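Inhibition of recombinant CYP1A1 turnover was assessed fluorometrically in a biochemical format 1 h after compound exposure. Testing began at 10 uM in duplicate and progressed to concentration series reaching 20 uM, with on-plate positive and negative controls.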

Assay [9] has as its target human CYP19A1, CYP19A1 (gene 1588) (UniProt P11511). As to the kind of experiment: NVS_ADME_hCYP19A1: NovaScreen (NVS) CYP450-related Enzyme Activity (ADME) Assay for human CYP19A1 (AID 2283098; active = hit-call score of the fitted dose curve at least 0.9, where 1 is the maximum;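 for AC50: potency for inhibitors seen as loss of fluorescent enzyme signal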). In short, it runs like this:
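Biochem, cell-free; recombinant enzyme + specific substrate; fluorescence intensity at 0.5 h post-dose; 10 uM duplicate primary, conc. series for actives; acetonitrile = negative control/baseline; positive and negative controls on every plate.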

Several values for one entry are separate records, joined by “and”; a condition that tells them apart may be missing. Identical values can stand only once. Results filed as inconclusive are left out. Activity calls are given as the source filed them. Rule for the calls, unless noted: active = hit-call score of the fitted dose curve at least 0.9, where 1 is the maximum; inactive = score below 0.9.

human CYP19A1, CYP19A1 (gene 1588), sequence (P11511 whole entry, looked up): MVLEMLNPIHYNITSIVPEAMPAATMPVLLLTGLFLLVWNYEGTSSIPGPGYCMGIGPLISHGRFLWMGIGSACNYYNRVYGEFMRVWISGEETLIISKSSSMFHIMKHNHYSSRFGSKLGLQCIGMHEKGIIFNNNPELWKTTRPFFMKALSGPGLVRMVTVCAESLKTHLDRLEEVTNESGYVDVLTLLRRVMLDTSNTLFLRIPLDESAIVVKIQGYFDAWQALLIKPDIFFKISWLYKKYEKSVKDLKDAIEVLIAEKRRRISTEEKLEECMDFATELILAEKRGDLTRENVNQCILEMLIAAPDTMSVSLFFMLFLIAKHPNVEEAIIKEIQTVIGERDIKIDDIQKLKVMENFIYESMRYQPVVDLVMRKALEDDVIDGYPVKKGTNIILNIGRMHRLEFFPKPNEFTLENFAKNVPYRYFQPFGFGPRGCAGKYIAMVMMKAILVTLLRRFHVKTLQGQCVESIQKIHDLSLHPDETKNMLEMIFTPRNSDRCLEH
human CYP1A1, CYP1A1 (gene 1543), sequence (P04798 whole entry, looked up): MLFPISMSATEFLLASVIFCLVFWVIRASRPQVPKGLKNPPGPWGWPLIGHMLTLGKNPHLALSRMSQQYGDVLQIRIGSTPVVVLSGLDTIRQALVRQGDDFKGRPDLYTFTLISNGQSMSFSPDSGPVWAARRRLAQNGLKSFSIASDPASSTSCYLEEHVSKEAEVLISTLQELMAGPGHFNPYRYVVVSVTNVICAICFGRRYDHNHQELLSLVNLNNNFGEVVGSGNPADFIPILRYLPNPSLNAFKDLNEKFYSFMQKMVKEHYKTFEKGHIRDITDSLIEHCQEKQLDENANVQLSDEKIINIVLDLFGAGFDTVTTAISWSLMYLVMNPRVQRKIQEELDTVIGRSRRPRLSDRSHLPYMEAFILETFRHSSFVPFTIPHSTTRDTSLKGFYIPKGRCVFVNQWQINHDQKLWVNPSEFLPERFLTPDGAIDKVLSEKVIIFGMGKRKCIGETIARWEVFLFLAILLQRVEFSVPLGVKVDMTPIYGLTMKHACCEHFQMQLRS
E-selectin (Homo sapiens), sequence (P16581 whole entry, looked up): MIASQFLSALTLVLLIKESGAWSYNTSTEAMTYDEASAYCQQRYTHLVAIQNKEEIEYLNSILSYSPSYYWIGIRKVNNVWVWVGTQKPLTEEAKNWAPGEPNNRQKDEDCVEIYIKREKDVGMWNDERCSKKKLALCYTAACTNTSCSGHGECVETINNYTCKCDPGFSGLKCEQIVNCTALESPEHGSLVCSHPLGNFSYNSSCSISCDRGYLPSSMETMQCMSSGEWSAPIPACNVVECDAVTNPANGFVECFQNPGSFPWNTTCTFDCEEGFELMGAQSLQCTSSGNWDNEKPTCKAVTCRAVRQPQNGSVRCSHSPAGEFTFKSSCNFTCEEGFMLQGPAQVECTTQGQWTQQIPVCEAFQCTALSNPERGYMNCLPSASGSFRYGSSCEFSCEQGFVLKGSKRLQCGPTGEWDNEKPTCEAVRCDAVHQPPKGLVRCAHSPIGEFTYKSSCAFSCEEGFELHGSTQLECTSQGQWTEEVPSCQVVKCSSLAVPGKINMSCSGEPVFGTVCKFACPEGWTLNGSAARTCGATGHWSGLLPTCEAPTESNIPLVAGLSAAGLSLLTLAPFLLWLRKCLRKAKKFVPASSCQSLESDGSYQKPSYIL

`CCOP(=S)(OCC)Oc1ccc2c(C)c(Cl)c(=O)oc2c1`: the outcome in [1], in [3], in assay [4], in assay [5] and in assay [7] was inactive. The AC50 (usually the concentration giving half of the maximal activity seen) in assay [2] is 5.21 µM (active); in [6], 5.08 µM (active); in [8] it was 0.352 µM (active).
On to `CCOC(=O)COc1cc(-c2nn(C)c(OC(F)F)c2Cl)c(F)cc1Cl`, for which the outcome in assay [1], in assay [2], in assay [3], in assay [5], in assay [6] and in [7] was inactive.
Take `CC1=NNC(=O)N(/N=C/c2cccnc2)C1`: the result in assay [2], in [3], in assay [5], in [6] and in assay [7] was inactive.
On to `C#CC(C)(C)NC(=O)c1cc(Cl)cc(Cl)c1`, for which the result in assay [2], in assay [3], in assay [4], in assay [5], in assay [6] and in assay [7] was inactive. For the same compound, in [9], the compound was called inactive. Further, the AC50 in assay [8] was 2.56 µM (active).
For the compound `CSC1=N[C@@](C)(c2ccccc2)C(=O)N1Nc1ccccc1`, the results for the AC50 in assay [2], in assay [5] and in assay [6] were 8.29 µM (active), 8.81 µM (active) and 9.67 µM (active), respectively. Further, the outcome in [3] and in [7] was inactive.
For the compound `CCOP(=O)(NC(C)C)Oc1ccc(SC)c(C)c1` (stereo not drawn), the outcome in [2], in [3], in assay [5], in [6] and in assay [7] was inactive. In addition, in assay [8], the AC50 was 4.81 µM (active).
Take `O=[N+]([O-])c1cc(C(F)(F)F)c(Cl)c([N+](=O)[O-])c1Nc1ncc(C(F)(F)F)cc1Cl`: the AC50 in assay [2] was 1.51 µM (active) and 2.65 µM (active); in assay [3], 3.49 µM (active) and 2.45 µM (active); in assay [5], 1.81 µM (active) and 3.64 µM (active); in assay [6], 318 nM (active) and 526 nM (active); in [7], 3.84 µM (active).
Take `Cc1nn(-c2cc(NS(C)(=O)=O)c(Cl)cc2Cl)c(=O)n1C(F)F`: the outcome in assay [2], in assay [3], in assay [5], in assay [6] and in assay [7] was inactive.
For the compound `CC1(C(=O)Nc2ccc(O)c(Cl)c2Cl)CCCCC1`, the outcome in assay [2], in [3], in assay [4], in [5] and in assay [7] was inactive.
Take `CCOP(=S)(OCC)OC(Cl)C(Cl)(Cl)Cl` (stereo not drawn): the AC50 was 31.2 µM (active) in assay [2], 25.9 µM (active) in assay [5], 33.5 µM (active) in [6] and 13 µM (active) in assay [7]. In assay [3], the outcome was inactive.
In the case of `CCC(CC)Nc1c([N+](=O)[O-])cc(C)c(C)c1[N+](=O)[O-]`, the AC50 in assay [2] was 22.7 µM (active); in assay [3], 29.5 µM (active); in assay [4], 29.2 µM (active); in [5], 28.3 µM (active); in [6] it was 28.9 µM (active); in assay [7], 12.3 µM (active). For the same compound, the outcome in assay [9] was inactive.
Take `CCOP(=O)(OCC)Oc1cc(C)nc(C(C)C)n1`: the result in assay [2], in [3], in assay [4], in assay [5], in assay [6] and in assay [7] was inactive. The compound was classed as inactive in assay [9].
On to `CNc1cnn(-c2cccc(C(F)(F)F)c2)c(=O)c1Cl`, for which the AC50 in assay [2] is 19.2 µM (active); in assay [4] it was 7.99 µM (active); in [5] it was 10.9 µM (active); in [8], 6.11 µM (active). Besides, the result in assay [3], in assay [6], in [7] and in [9] was inactive.
With `CCOP(=O)(SC(C)CC)N1CCSC1=O` (stereo not drawn), the result in assay [2], in assay [3], in assay [4], in [6] and in [7] was inactive.
For the compound `CCCSP(=O)(OCC)Oc1ccc(Br)cc1Cl` (stereo not drawn), the AC50 in assay [2] is 25.5 µM (active); in assay [3], 36.5 µM (active); in [5] it was 26.3 µM (active); in assay [6], 29.3 µM (active); in [7], 11.7 µM (active).
For `N#CSCSC#N`, the AC50 in assay [2] is 11.1 µM (active); in assay [3], 8.84 µM (active); in assay [4], 3.25 µM (active); in [5] it was 11.7 µM (active); in [6], 1.99 µM (active); in assay [7], 6.08 µM (active).
For `CNC(=O)ON=C(C)SC`, the result in [2], in assay [3], in assay [5], in assay [6], in [7] and in assay [9] was inactive.
`COc1cccc(C(=O)NN(C(=O)c2cc(C)cc(C)c2)C(C)(C)C)c1C`: the result in assay [2], in assay [3], in assay [5], in assay [6] and in assay [7] was inactive.
In the case of `CCCCN(CC)c1c([N+](=O)[O-])cc(C(F)(F)F)cc1[N+](=O)[O-]`, the AC50 is 27.6 µM (active) in assay [2], 18.9 µM (active) in [6] and 1.93 µM (active) in assay [9]. The result in assay [3], in assay [5] and in assay [7] was inactive.

The values are drawn from PubChem BioAssay (EPA / NIEHS).
